The whole screen tested about 58,000 compounds, of which about 3,400 (5.9%) were called active. What follows is part of a selection rich in actives, with near analogues and random picks from the rest. Unmarked numbers belong to inactive results.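 Rule for the calls: active = luminescence count or its row- and column-corrected plate score outside the 99.7% band of the plate's sample wells, on either side; inactive = the rest.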

These results are taken from PubChem BioAssay AID641 (Vanderbilt High Throughput Screening Facility, 2007).

For this assay, the target named is D(1A) dopamine receptor (Homo sapiens) (UniProt P21728). The assay can be described thus: D1 CRE-luciferase signal change, two-sided – cell-based, HEK293 D1, dopamine EC30, D1 allosteric modulator project, primary screen (AID 641). The note with it: dopamine EC30 potentiation, at 10 µM, actives deviate in either direction.
Chain of D(1A) dopamine receptor (Homo sapiens) (P21728 whole entry, looked up): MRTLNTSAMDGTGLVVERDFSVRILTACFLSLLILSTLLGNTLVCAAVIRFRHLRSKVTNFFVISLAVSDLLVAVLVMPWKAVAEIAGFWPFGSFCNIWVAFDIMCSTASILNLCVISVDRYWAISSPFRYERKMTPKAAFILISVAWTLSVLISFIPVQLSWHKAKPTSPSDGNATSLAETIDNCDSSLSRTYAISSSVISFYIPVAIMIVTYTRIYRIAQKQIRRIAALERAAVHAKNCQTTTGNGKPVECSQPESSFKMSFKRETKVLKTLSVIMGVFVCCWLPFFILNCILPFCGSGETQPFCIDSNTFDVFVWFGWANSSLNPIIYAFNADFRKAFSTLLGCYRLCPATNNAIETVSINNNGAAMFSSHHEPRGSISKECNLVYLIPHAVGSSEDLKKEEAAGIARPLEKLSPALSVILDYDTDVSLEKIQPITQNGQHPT
Take `COc1ccc(OC)c2[nH]c(=O)c(CCNC(=O)C(C)(C)C)cc12`: the B-score is -0.197.
With `CS(=O)(=O)N1CCN(C(=O)Cc2ccccc2)CC1`, the B-score was -1.05.
For `Cc1ccc(S(=O)(=O)Nc2ccccc2CNc2c(C)n(C)n(-c3ccccc3)c2=O)cc1` the value was 1.04.
As for `CC1=C(C(N)=O)C(c2ccc3c(c2)OCO3)n2nc(-c3cccc(C)c3)nc2N1` (stereo not drawn), the B-score is 0.00602.
For the compound `COc1ccc(C(=O)Nc2ccc3c(c2)OCO3)cc1OC`, the B-score was 1.31.
Regarding `c1ccc(-c2noc(-c3cccs3)n2)nc1`, the B-score is -6.15 (active).
For `Cc1ccc2nc3n(c(=O)c2c1)CCC3` the value was -0.684; for `Cc1cc(C)c2c(n1)nn1c(-n3ccnc3)cc(C)nc21`, 5.98 (active); for `CCc1ccccc1NC(=O)c1cccs1`, -0.318.
With `CCOc1cc(CN2CCN(C(=O)CC(C)C)CC2)ccc1OC`, the B-score was 0.0601.
For `O=C(CN1C(=O)CSc2ncccc21)N1CCOCC1`, the B-score was -0.0289.
On to `Cc1nc2cc(-c3ccc(F)cc3)nn2c(N2CCOCC2)c1C`, for which the B-score is 3.86.
In the case of `CCN1CCN(Cc2c(O)ccc3c(=O)c(-c4ccc(OC)c(OC)c4)c(C(F)(F)F)oc23)CC1`, the B-score is -0.698.
For `c1c2c(cc3sc(N4CCCCC4)nc13)OCCO2`, the B-score was -4.94 (active).
Take `COc1ccc(N=Cc2c(O)[nH]c3ccccc23)cc1OC`: the B-score is -2.18 (active).
For `O=C(COC(=O)c1ccc2c(c1)OCCO2)NCc1ccccc1` the value was 0.524; for `CCn1cc(C(=O)N2CCN(Cc3ccc4c(c3)OCO4)CC2)c2cc(OC)c(OC)cc2c1=O`, -1.2.
The same measure for `COc1ccc(CC(=O)Nc2ccc(-c3nnc(-c4ccccc4)o3)cc2)cc1`: 0.0608.
The same measure for `COCCOC(=O)C1=C(C)NC(=O)NC1c1ccc(Cl)cc1` (stereo not drawn): -0.276.
On to `CC1(C)CN=C(N2CCN(c3ncnc4sc5c(c34)CCCC5)CC2)S1`, for which the B-score was -0.977.
On to `CCOC(=O)c1cc(-c2ccc(Cl)s2)nc2c1c(C)nn2C`, for which the B-score is 0.665.
As to `O=C(O)C1CC(=O)N(Cc2cccnc2)C1` (stereo not drawn), the B-score is -0.0843.
The same measure for `CC(C)OCCCNc1ncnc2c1[nH]c1ccc(F)cc12`: -3.37 (active); for `COc1cc2cc(CN(CCN3CCCC3)C(=O)Nc3ccccc3Cl)c(=O)[nH]c2cc1OC`: -0.557.
Turning to `O=C(c1ccco1)N1CCN(C(=O)C2CC(c3ccc(F)cc3)=NO2)CC1` (stereo not drawn), the B-score was -0.404.
Turning to `CCOC(=O)NC(C(F)(F)F)(C(F)(F)F)P(=O)(c1ccccc1)c1ccccc1`, the B-score is -0.00139.
For `CCOc1ccc2[nH]c(=O)c(CN(Cc3nnnn3CCc3ccccc3)CC3CCCO3)cc2c1` (stereo not drawn) the value was 1.9.
For `CC1(C)CC(=O)C=C(NCCCNC2CCCCC2)C1` the value was -0.045.
For `CSc1nnc(CNC(=O)c2ccccc2)n1-c1ccc(F)cc1` the value was -0.759.
On to `C=C(C)COc1ccc(-c2n[nH]c(C)c2-c2ccccc2)c(O)c1`, for which the B-score is 0.197.
For `O=P(c1cccs1)(c1cccs1)c1cccs1` the value was -0.658; for `CCn1ncc(C2=NOC(C(=O)Nc3ccccc3C(=O)OC)C2)c1C` (stereo not drawn), 13.2 (active); for `CCc1nnc(NC(=O)C2CCCN2S(=O)(=O)c2ccccc2)s1` (stereo not drawn), -0.0231.
The same measure for `CN1CCN(Cc2c(O)ccc3c2oc(=O)c2ccccc23)CC1`: -0.323.
With `CCOC(=O)c1cc(C)sc1NC(=O)C1CCC1`, the B-score is 7.64 (active).
For the compound `Cc1ccccc1CN1CCN(CC(=O)NCc2ccccn2)C1=O`, the B-score was -0.577.
Turning to `CC(C)CNS(=O)(=O)c1ccc(OCC(=O)Nc2ccc3c(c2)OCO3)c(Cl)c1`, the B-score is 0.525.
On to `COc1ccc(-c2nnc(SCC(=O)NC3CCCCC3)o2)cc1OC`, for which the B-score is 5.11 (active).
The same measure for `CCN(CC)CCN1C(=O)C(=O)/C(=C(/O)c2ccc(OC)c(OC)c2)C1c1ccccn1` (stereo not drawn): -0.322; for `O=C(CSc1nnc(-c2cccs2)n1-c1ccccc1)NCc1ccco1`: 0.124; for `CCOc1ccc(NC(=O)Nc2cc(C)on2)cc1`: -0.142.
For `COc1ccc(-n2nnc3c(=O)n(CC(=O)OCc4ccccc4)cnc32)cc1`, the B-score is -0.218.
As for `COc1ccc(C2SCCN2S(=O)(=O)c2ccccc2)cc1OC` (stereo not drawn), the B-score is 0.2.
For the compound `C=CCn1c(SCc2csc(C)n2)nc2scc(-c3ccc(C)o3)c2c1=O`, the B-score was -0.492.
The same measure for `COCCCn1c(CCC(=O)O)ccc1-c1ccc(F)cc1`: 0.034; for `Oc1c(C(c2cccs2)N2CCN(c3ccc(F)cc3)CC2)sc2ncnn12` (stereo not drawn): -1.14.
Consider `O=C(c1ccco1)N1CCN=C1SCc1cccc(Cl)c1`, for which the B-score is 6.32 (active).
For `O=C(Nc1nnc(-c2ccc(Cl)cc2)o1)c1ccccc1Br` the value was -0.685; for `CCOC(=O)N1CCC(NC(=O)c2cnn3ccccc23)CC1`, 0.314; for `CCCCc1nc2ccccc2c(=O)n1NC(=O)c1c(O)c2cccc3c2n(c1=O)CC3`, -0.934.
For `COc1ccc2[nH]c(=O)c(CN(CC3CCCO3)C(=O)Nc3ccccc3)cc2c1` (stereo not drawn) the value was -0.175; for `Cc1ccc(C2c3c(oc4ccc(C)cc4c3=O)C(=O)N2CCCN2CCOCC2)cc1` (stereo not drawn), 1.68; for `COc1ccc(NC(=O)C2CCCN(S(=O)(=O)c3cccc4cccnc34)C2)cc1OC` (stereo not drawn), 11.5 (active).
Take `COc1ccc(OC)c(N=Cc2c(O)[nH]c3ccccc23)c1`: the B-score was 1.65.
`CCOCCc1c(O)nc(SCC(=O)NCc2ccco2)[nH]c1=O`: the B-score was 1.04.
With `Cn1nc(-c2ccc(Cl)cc2)c2cc(C(=O)NCc3ccco3)sc21`, the B-score was -0.605.
For `CC(C)n1c(C(O)c2ccccc2)nc2ccccc21` (stereo not drawn) the value was 3.08 (active).
The same measure for `COc1ccc(CCNC(=O)C2CCCN(Cc3nc(-c4cccc(Cl)c4)oc3C)C2)cc1OC` (stereo not drawn): 0.204; for `Cc1ccc(S(=O)(=O)N(C)CC(=O)N2CCc3ccccc32)cc1`: 1.86.
The same measure for `Cc1ccc(-n2ncc3c(N4CCN(c5ccc(F)cc5)CC4)ncnc32)c(C)c1`: -2.95 (active); for `CN(Cc1ccccc1)c1nc2c(c(=O)[nH]c(=O)n2C)n1CCSc1nc2ccccc2[nH]1`: 1.93; for `CC1(C)Cc2c(sc3nc4n(c(=N)c23)CCCCC4)CO1`: 0.888.
For the compound `CCOc1ccc(-c2nnc3ccc(SC)nn23)cc1`, the B-score is -4.57 (active).
